Measurements taken from PubChem BioAssay (NCATS).
Records with an inconclusive call do not appear. Active and inactive are the calls of the source. The call rests on the fitted dose curve; in most records, active means well fitted curve in the direction sought with a large enough effect; inconclusive means small, poorly fitted or top-dose-only effect, or another doubt; inactive means no such curve, though single readings can be large; an effect the other way counts as inactive or inconclusive.

Experiments:
[1] = P-glycoprotein substrates identified in KB-8-5-11 adenocarcinoma cell line, qHTS therapeutic library screen (AID 1346987); conditions: outcome: dose series up to 44.5 µM unless noted; further: series mostly up to about 44 µM; nearly all actives have a fitted effect of over 65% in size
Outline: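 Compounds are pinned in dose-response onto KB-8-5-11 cells (500 cells/well, colchicine-free medium) and left 72 h at 37 degree C. CellTiter-Glo luminescence then yields AC50 values.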

[2] = NS1 protein of Zika virus - qHTS assay to identify small molecule inhibitors in human HEK 293 cells (AID 1347053); further: series mostly up to about 46 µM; nearly all actives have a fitted effect of over 55% in size
Outline: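 Read-out is a two-antibody TR-FRET for ZIKV NS1, normalized between uninfected cells and infected cells. Compound added 1 h before MR766 infection at MOI 0.5; human HEK 293 cells incubated 24 h, 37 C.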

[3] = qHTS of pediatric cancer cell lines to identify multiple opportunities for drug repurposing: Primary screen for TC32 cells (AID 1347089); further: nearly all actives have a fitted effect of over 60% in size
Outline: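 qHTS, TC32, 48 h drug treatment, CellTiter-Glo luminescence as a proxy for metabolically active cells; primary top concentration 46 µM (MIPE 11-pt, NPC 8-pt); confirmatory 11-pt.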

[4] = qHTS of pediatric cancer cell lines to identify multiple opportunities for drug repurposing: Primary screen for DAOY cells (AID 1347090); further: series mostly up to about 46 µM; nearly all actives have a fitted effect of over 55% in size
Outline: (§1)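 Viability measured as metabolically active cells via CellTiter-Glo luminescence following 48 hours of compound exposure, 11-point dilutions in confirmatory testing. 500-1,000 cells/well plated 5 hours before dosing; controls were DMSO and 2.3 µM bortezomib.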

[5] = qHTS of pediatric cancer cell lines to identify multiple opportunities for drug repurposing: Primary screen for SJ-GBM2 cells (AID 1347091)
Outline: as §1

[6] = qHTS of pediatric cancer cell lines to identify multiple opportunities for drug repurposing: Primary screen for A673 cells (AID 1347092); further: nearly all actives have a fitted effect of over 45% in size
Outline: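 Luminescence from CellTiter-Glo, taken after 15 min at room temperature, served as the proxy for metabolically active cells following 48 h treatment. Both potency and efficacy were taken from curves fitted to the titration data.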

[7] = qHTS of pediatric cancer cell lines to identify multiple opportunities for drug repurposing: Primary screen for SK-N-MC cells (AID 1347093); further: series mostly up to about 46 µM
Outline: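 Metabolically active cells were quantified by ATP-dependent luminescence (CellTiter-Glo, 15 min at room temperature) following 48 h treatment. Cells had been plated at 500-1,000 per well and settled for 5 h beforehand.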

[8] = qHTS of pediatric cancer cell lines to identify multiple opportunities for drug repurposing: Primary screen for BT-37 cells (AID 1347094); further: series mostly up to about 57 µM
Outline: (§2)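 Plated cells (500-1,000 per well, growth media) were allowed to settle for 5 hours, treated with compound dilutions for 48 hours, then lysed with CellTiter-Glo for 15 min at room temperature before luminescence reading.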

[9] = qHTS of pediatric cancer cell lines to identify multiple opportunities for drug repurposing: Primary screen for NB-EBc1 cells (AID 1347095)
Outline: as §2

[10] = qHTS of pediatric cancer cell lines to identify multiple opportunities for drug repurposing: Primary screen for U-2 OS cells (AID 1347096); further: nearly all actives have a fitted effect of over 50% in size
Outline: (§3)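 Viability after 48 h compound treatment at 37C, 500-1,000 cells/well, read as ATP luminescence with CellTiter-Glo. Primary screens used 11-point (MIPE, 0.78 nM-46 µM) or 8-point (NPC, 0.59 nM-46 µM) final concentrations; follow-up screens used 11-point dilutions.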

[11] = qHTS of pediatric cancer cell lines to identify multiple opportunities for drug repurposing: Primary screen for Saos-2 cells (AID 1347097); further: nearly all actives have a fitted effect of over 40% in size
Outline: as §2

[12] = qHTS of pediatric cancer cell lines to identify multiple opportunities for drug repurposing: Primary screen for SK-N-SH cells (AID 1347098);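 further: DMSO served as neutral control and bortezomib at 2.3 µM as positive control; nearly all actives have a fitted effect of over 65% in size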
Outline: (§4)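 Cells (500-1,000/well) rested 5 h, then received compounds for 48 h; metabolically active cells were measured by CellTiter-Glo luminescence. Final concentrations spanned up to 46 µM (MIPE, 11-point) or 0.59 nM-46 µM (NPC, 8-point) in primary screens, 11-point in follow-ups.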

[13] = qHTS of pediatric cancer cell lines to identify multiple opportunities for drug repurposing: Primary screen for NB1643 cells (AID 1347099); further: nearly all actives have a fitted effect of over 50% in size
Outline: as §2

[14] = qHTS of pediatric cancer cell lines to identify multiple opportunities for drug repurposing: Primary screen for LAN-5 cells (AID 1347100)
Outline: as §3

[15] = qHTS of pediatric cancer cell lines to identify multiple opportunities for drug repurposing: Primary screen for BT-12 cells (AID 1347101); further: nearly all actives have a fitted effect of over 25% in size
Outline: as §4

Measured: Potency

CN(C)C=Nc1c(I)cc(I)c(CCC(=O)O)c1I
inactive: [1]

O=C(O)CCC(=O)c1ccc(-c2ccccc2)cc1
inactive: [2] | [3] | [4] | [5] | [6] | [7] | [8] | [9] | [10] | [11] | [12] | [13] | [14] | [15]

CC(C)C[C@H](NC(=O)[C@@H](COC(C)(C)C)NC(=O)[C@H](Cc1ccc(O)cc1)NC(=O)[C@H](CO)NC(=O)[C@H](Cc1c[nH]c2ccccc12)NC(=O)[C@H](Cc1cnc[nH]1)NC(=O)[C@@H]1CCC(=O)N1)C(=O)N[C@@H](CCCN=C(N)N)C(=O)N1CCC[C@H]1C(=O)NNC(N)=O
inactive: [1]

CCCCCCCCCCCC(=O)N(CCO)CCO
inactive: [1]
